# Source: PubChem BioAssay (NCATS)
# Inconclusive results are not listed. Active and inactive are the calls of the source. The call rests on the fitted dose curve; in most records, active means well fitted curve in the direction sought with a large enough effect; inconclusive means small, poorly fitted or top-dose-only effect, or another doubt; inactive means no such curve, though single readings can be large; an effect the other way counts as inactive or inconclusive.
# Key:
# [1] = qHTS of pediatric cancer cell lines to identify multiple opportunities for drug repurposing: Primary screen for A673 cells (AID 1347092); further: nearly all actives have a fitted effect of over 45% in size
# How it was run: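 Luminescence from CellTiter-Glo, taken after 15 min at room temperature, served as the proxy for metabolically active cells following 48 h treatment. Both potency and efficacy were taken from curves fitted to the titration data.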
# [2] = qHTS of pediatric cancer cell lines to identify multiple opportunities for drug repurposing: Primary screen for SK-N-MC cells (AID 1347093)
# How it was run: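 Metabolically active cells were quantified by ATP-dependent luminescence (CellTiter-Glo, 15 min at room temperature) following 48 h treatment. Cells had been plated at 500-1,000 per well and settled for 5 h beforehand.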
# [3] = qHTS of pediatric cancer cell lines to identify multiple opportunities for drug repurposing: Primary screen for BT-37 cells (AID 1347094)
# How it was run: (§1)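 Following a 5-hour attachment period, cells at 500-1,000/well received compounds and were cultured for 48 hours. CellTiter-Glo was added and luminescence read to estimate viable, metabolically active cells.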
# [4] = qHTS of pediatric cancer cell lines to identify multiple opportunities for drug repurposing: Primary screen for U-2 OS cells (AID 1347096); further: nearly all actives have a fitted effect of over 50% in size
# How it was run: (§2)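 Cells (500-1,000/well) rested 5 h, then received compounds for 48 h; metabolically active cells were measured by CellTiter-Glo luminescence. Final concentrations spanned up to 46 µM (MIPE, 11-point) or 0.59 nM-46 µM (NPC, 8-point) in primary screens, 11-point in follow-ups.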
# [5] = qHTS of pediatric cancer cell lines to identify multiple opportunities for drug repurposing: Primary screen for Saos-2 cells (AID 1347097); further: nearly all actives have a fitted effect of over 40% in size
# How it was run: as §1
# [6] = qHTS of pediatric cancer cell lines to identify multiple opportunities for drug repurposing: Primary screen for SK-N-SH cells (AID 1347098); further: nearly all actives have a fitted effect of over 65% in size
# How it was run: as §2
# [7] = qHTS of pediatric cancer cell lines to identify multiple opportunities for drug repurposing: Primary screen for NB1643 cells (AID 1347099); further: nearly all actives have a fitted effect of over 50% in size
# How it was run: as §1
# [8] = qHTS of pediatric cancer cell lines to identify multiple opportunities for drug repurposing: Primary screen for LAN-5 cells (AID 1347100)
# How it was run: as §2
# [9] = qHTS of pediatric cancer cell lines to identify multiple opportunities for drug repurposing: Primary screen for BT-12 cells (AID 1347101); further: nearly all actives have a fitted effect of over 25% in size
# How it was run: as §2
# [10] = qHTS of pediatric cancer cell lines to identify multiple opportunities for drug repurposing: Primary screen for NB-EBc1 cells (AID 1347095)
# How it was run: as §1
# Potency means the concentration at half of the fitted maximal effect.
SMILES,Potency [1],Potency [2],Potency [3],Potency [4],Potency [5],Potency [6],Potency [7],Potency [8],Potency [9],Potency [10]
C=C1C(=CC=C2CCC[C@]3(C)[C@@H]([C@H](C)CCCC(C)(C)O)CC[C@@H]23)C[C@@H](O)C[C@@H]1O,1480 nM (active),1480 nM (active),6850 nM (active),18700 nM (active),14800 nM (active),3830 nM (active),2350 nM (active),1660 nM (active),6850 nM (active),–
CC(=O)[C@]1(O)Cc2c(O)c3c(c(O)c2[C@@H](O[C@H]2C[C@H](N)[C@@H](O)[C@H](C)O2)C1)C(=O)c1ccccc1C3=O,148 nM (active),118 nM (active),193 nM (active),–,–,192 nM (active),743 nM (active),93.5 nM (active),–,37.2 nM (active)
CC1(C)[C@H](O[C@H]2O[C@H](C(=O)O)[C@@H](O)[C@H](O)[C@H]2O[C@@H]2O[C@H](C(=O)O)[C@@H](O)[C@H](O)[C@H]2O)CC[C@@]2(C)[C@H]1CC[C@]1(C)[C@H]2C(=O)C=C2[C@H]3C[C@@](C)(C(=O)O)CC[C@]3(C)CC[C@]21C,inactive,inactive,inactive,inactive,inactive,inactive,inactive,inactive,inactive,–
COc1cccc2c1C(=O)c1c(O)c3c(c(O)c1C2=O)C[C@@](O)(C(=O)CO)C[C@@H]3O[C@H]1C[C@H](N)[C@@H](O)[C@H](C)O1,372 nM (active),235 nM (active),193 nM (active),–,2350 nM (active),429 nM (active),662 nM (active),118 nM (active),–,118 nM (active)
COc1ccc2c(c1OC)C(=O)OC2[C@H]1c2c(cc3c(c2OC)OCO3)CCN1C (stereo partly specified),74.3 nM (active),83.3 nM (active),611 nM (active),–,235 nM (active),–,1180 nM (active),–,1090 nM (active),372 nM (active)
C=CCNc1c(O)cc2c(O)c1C[C@@H](C)C[C@H](OC)[C@@H](O)[C@@H](C)C=C(C)[C@H](OC(N)=O)[C@@H](OC)C=CC=C(C)C(=O)N2,935 nM (active),1180 nM (active),217 nM (active),–,–,3040 nM (active),1480 nM (active),1870 nM (active),–,1320 nM (active)
Nc1ccn(C[C@@H](CO)OCP(=O)(O)O)c(=O)n1,inactive,inactive,inactive,inactive,inactive,inactive,inactive,inactive,–,–
CCCNC(=O)[C@H]1O[C@H]1C(=O)N[C@H](C(=O)N1CCC[C@@H]1C(=O)OC)C(C)CC (stereo partly specified),2350 nM (active),2640 nM (active),17200 nM (active),–,2960 nM (active),–,–,10500 nM (active),–,16600 nM (active)
COc1cccc2c1C(=O)c1c(O)c3c(c(O)c1C2=O)C[C@@](O)(C(=O)CO)C[C@H]3O[C@H]1C[C@H](N)[C@H](O)[C@H](C)O1,235 nM (active),105 nM (active),122 nM (active),–,1320 nM (active),242 nM (active),526 nM (active),–,485 nM (active),46.9 nM (active)
COc1ccc(C=Cc2cc(OC)c(OC)c(OC)c2)cc1NC(=O)[C@H](N)CO,9.3 nM (active),11.8 nM (active),17.2 nM (active),–,10.5 nM (active),inactive,–,13.2 nM (active),8.6 nM (active),1 nM (active)
CCC(C(=O)O)C1CCC(C)C(C(C)C(O)C(C)C(=O)C(CC)C2OC3(C=CC(O)[C@@]4(CC[C@](C)(C5CC[C@@](O)(CC)C(C)O5)O4)O3)C(C)CC2C)O1 (stereo partly specified),2350 nM (active),187 nM (active),611 nM (active),–,9350 nM (active),12100 nM (active),1660 nM (active),1050 nM (active),385 nM (active),296 nM (active)
Cn1cc(-c2cnn3c(N)c(Br)c([C@H]4CCCNC4)nc23)cn1,59 nM (active),93.5 nM (active),685 nM (active),–,1480 nM (active),17100 nM (active),1320 nM (active),743 nM (active),–,264 nM (active)
Nc1cccc2c1C(=O)N(C1CCC(=O)NC1=O)C2=O (stereo unspecified),inactive,inactive,inactive,inactive,–,inactive,inactive,inactive,–,–
CCOC(=O)C1=C(C)NC(=S)NC1c1cccc(O)c1 (stereo unspecified),46.9 nM (active),264 nM (active),–,inactive,–,–,inactive,187 nM (active),137 nM (active),264 nM (active)
O=C(NC1CC1)c1cccc(-c2ccc3c(NC(=O)C4CC4)n[nH]c3c2)c1,372 nM (active),372 nM (active),3430 nM (active),–,2960 nM (active),1710 nM (active),935 nM (active),2090 nM (active),3850 nM (active),–
